According to the supplement of paper PMC9492666:
Where a name gives a salt, the structure may show the parent alone.

These molecules were tested on HCC1937 (assay: relative cell viability, compound alone, vs DMSO (fraction of DMSO control); higher = less growth inhibition). Conditions: 72 h.
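Further: viability read out with the CCK-8 kit in 96-well plates, screening a set of 303 compounds acting on lipid metabolism targets.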

| Structure (SMILES) | relative cell viability |
| --- | --- |
| CC(C)n1c(/C=C/C(O)CC(O)CC(=O)O)c(-c2ccc(F)cc2)c2ccccc21 (stereo not drawn) [Fluvastatin sodium salt] | 0.924 |
| CC(C)(Oc1ccc(CCNC(=O)c2ccc(Cl)cc2)cc1)C(=O)O [Bezafibrate] | 0.628 |
| O=C(O)C(O)Cc1ccc(O)c(O)c1 (stereo not drawn) [Sodium Danshensu] | 0.718 |
| O=C(Nc1ccncc1)c1cc([N+](=O)[O-])ccc1Cl | 0.81 |
| CC(C)(C)c1ccc(-c2nc3ccccc3[nH]2)cc1 | 0.728 |
| CC(C)(C)N1C(=O)C(Nc2ccc(N3CCCCC3)cc2)=C(c2ccccc2)S1(=O)=O | 1.15 |
| O=C(NNc1ccccc1)c1ccncc1 [PluriSln 1] | 0.925 |

These molecules were tested on MDA-MB-231 in the same assay as above. Conditions: 72 h.

| Structure (SMILES) | relative cell viability |
| --- | --- |
| CN(C)C(=N)NC(=N)N [Metformin hydrochloride] | 0.95 |
| O=C(Nc1ccccc1)N1CCN(c2nc(-c3ccccc3)ns2)CC1 | 0.821 |
| NC(CO)C(=O)O (racemic) [DL-Serine] | 0.77 |
| O=C(c1ccc(-c2nc3ccc(F)cc3o2)cc1)N1CCN(C(=O)C2(O)CC2)CC1 | 0.918 |
| CC1=C(C)C(=O)C(C(CCCCCC(=O)O)c2ccccc2)=C(C)C1=O (stereo not drawn) [Seratrodast] | 0.809 |
| CN(CCOc1ccc(CC2SC(=O)NC2=O)cc1)c1ccccn1 (stereo not drawn) [Rosiglitazone maleate] | 0.86 |
| CC1(N)CCN(c2cnc(-c3cccc(Cl)c3Cl)c(N)n2)CC1 [SHP099 hydrochloride] | 1.02 |
| COc1ccc2c(=O)c(-c3ccccc3)coc2c1 [7-Methoxyisoflavone] | 0.859 |
| COc1ccc2c(c1)CCC1C2CCC2(C)C(NCCCCCCN3C(=O)C=CC3=O)CCC12 (stereo not drawn) | 0.806 |
| CC1=C(/C=C/C(C)=C/C=C/C(C)=C/C=C/C=C(C)/C=C/C=C(C)/C=C/C2=C(C)C(=O)[C@@H](O)CC2(C)C)C(C)(C)C[C@H](O)C1=O [Astaxanthin] | 1.13 |
| CNC(=O)c1cccc(NC(=O)N2CCC(Oc3ccccc3Cl)CC2)c1 | 0.974 |
| CCN(CC)c1ccc(C=NNC(=O)c2ccncc2)c(O)c1 | 0.624 |
| O=P(O)(O)OC(CO)CO [β-Glycerol phosphate disodium salt pentahydrate] | 0.874 |
| Cc1cc(=O)oc2c(O)c(O)ccc12 [7,8-Dihydroxy-4-methylcoumarin] | 1.02 |
| CC(C)CCC[C@@H](C)[C@H]1CC[C@H]2[C@@H]3CCC4=CC(=NO)CC[C@]4(C)[C@H]3CC[C@]12C [Olesoxime] | 0.789 |
| Cc1c(C(=O)NN2CCOCC2)nn(-c2ccc(Cl)cc2Cl)c1-c1ccc(I)cc1 | 0.817 |
| N[C@@H](Cc1c[nH]cn1)C(=O)O [histidine] | 1.03 |
| O=C(NN1CCCCC1)c1nn(-c2ccc(Cl)cc2Cl)c(-c2ccc(C#Cc3ccc(C(F)(F)F)cc3)s2)c1CNS(=O)(=O)N1CCCC1 | 0.893 |
| CC1(C)CC[C@]2(C(=O)O[C@@H]3O[C@H](CO)[C@@H](O)[C@H](O)[C@H]3O)CC[C@]3(C)C(=CC[C@@H]4[C@@]5(C)CC[C@H](O[C@@H]6O[C@H](C(=O)O)[C@@H](O)[C@H](O)[C@H]6O)C(C)(C)[C@@H]5CC[C@]43C)[C@@H]2C1 [Chikusetsusaponin IVa] | 0.966 |
| CCCCCCCCCc1ccc(B(O)O)cc1 [4-Nonylphenylboronic acid] | 1.08 |
| O=C(OC(C(F)(F)F)C(F)(F)F)N1CCN(Cc2ccc(C(F)(F)F)cc2N2CCCC2)CC1 | 1.01 |
| CCOP(=O)(OCC)C(=Cc1cc(C(C)(C)C)c(O)c(C(C)(C)C)c1)P(=O)(OCC)OCC | 0.779 |
| CC1(C)CC[C@]2(C(=O)O[C@@H]3O[C@H](CO)[C@@H](O)[C@H](O)[C@H]3O)CC[C@]3(C)C(=CC[C@@H]4[C@@]5(C)CC[C@H](O[C@@H]6O[C@H](C(=O)O)[C@@H](O)[C@H](O)[C@H]6O[C@@H]6O[C@H](CO)[C@@H](O)[C@H](O)[C@H]6O)C(C)(C)[C@@H]5CC[C@]43C)[C@@H]2C1 [Ginsenoside Ro] | 0.9 |
| CCc1c(-c2ccccc2)c(-c2ccccc2)nn1-c1ccccc1-c1cccc(OCC(=O)O)c1 | 0.994 |
| CCCCC[C@H](O)CC(=O)CCc1ccc(O)c(OC)c1 [6-Gingerol] | 0.862 |
| C/C=C(\CC[C@@H](C)[C@H]1CC[C@H]2[C@@H]3CC=C4C[C@@H](O)CC[C@]4(C)[C@H]3CC[C@]12C)C(C)C [Fucosterol] | 0.968 |
